CHX counter – counter-screen hit for Shiga toxin inhibitors, cycloheximide; actives 12% (n = 300,000); max response, %; cell reporter, cycloheximide protein synthesis inhibition counterscreen; in the data active = max response mostly above about 13%, no sharp cut-off; inactive = mostly below about 14%; also: read at 38.3 µM for the half of the compounds with a filed dose
Pf growth 48h – inhibits P. falciparum growth in the first generation, 48 h; P. falciparum luciferase growth in erythrocytes, 48 h; actives 5.9% (n = 310,000); Potency, µM (series often up to 28.7 µM), most hits filed as inhibitors; AID 504832; active = well fitted inhibition curve with a large enough effect; inconclusive = small, poorly fitted or top-dose-only effect, or another doubt; inactive = no such curve, though single readings can be large or run the other way
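A one-generation exposure of luciferase-tagged malaria parasites in RPMI 1640/Albumax erythrocyte culture, 37 C and 5% CO2. Inhibition is inferred from decreased luminescence after adding detection reagent.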
SARS PLP yeast – inhibitors of SARS-CoV papain-like protease in yeast; S. cerevisiae expressing SARS-CoV PLpro, growth rescue; actives 0.19% (n = 330,000); AID 485353; Potency, µM (highest dose often 32.9 µM), actives largely listed as activators; also: nearly all actives have a fitted effect of over 55% in size
Shiga inhibitor – Shiga toxin inhibition. Vero cells, Shiga toxin protein synthesis inhibition reporter. inhibition, % at 38.7 µM. actives 9.2% (n = 290,000). AID 2315; in the data active = inhibition mostly above about 28%, no sharp cut-off; inactive = mostly below about 43%
NS1 function inh – influenza NS1 inhibition | Potency, µM (top dose mostly 46.1 µM) | actives 0.4% (n = 270,000) | AID 2326; also: actives are rising curves; nearly all actives have a fitted effect of over 50% in size
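Read-out: OD600 growth recovery of NS1-expressing budding yeast. Cells grown overnight at 30C in -URA glucose medium, washed, resuspended and diluted 1:100 in 2% galactose assay medium, pH 6.0. Same strain lacking NS1 served as positive control.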
Pf growth 96h – P. falciparum growth inhibition at 96 hours. P. falciparum luciferase reporter growth, 96 h. Potency, µM (highest dose often 28.7 µM), actives largely listed as inhibitors. actives 6.9% (n = 320,000). AID 504834; active = well fitted inhibition curve with a large enough effect; inconclusive = small, poorly fitted or top-dose-only effect, or another doubt; inactive = no such curve, though single readings can be large or run the other way
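Erythrocytes infected with luciferase-expressing P. falciparum were dispensed at 2% hematocrit and 0.05% parasitemia (final), then incubated with compounds 96 hours at 37 C in 5% CO2. Luminescence after detection reagent addition reported growth.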
Of the large screens only hits and unclear results are named; the others gave an inactive call. An excerpt weighted towards active compounds, which were near 21% of everything screened. Unless noted, calls follow the shape of the full dose curve.

COc1ccc(CNc2nc(=S)[nH]c3cc(OC)c(OC)cc23)cc1	none
CCn1c(SCC(=O)N2CCOCC2)nc2c(c1=O)SC(C)C2 (stereo not given)	Pf growth 96h 2.1µM
CC1CCCC(C)N1C(=O)CCN1C(=O)C2C3C=CC(C3)C2C1=O (stereo not given)	Pf growth 96h 1.65µM
C/C=C/Cn1cccc(C(=O)Nc2ccc(OC)cc2)c1=O	none (no result: NS1 function inh)
Cc1ccc2nc(Nc3nc(-c4ccccc4)cc(=O)[nH]3)nc(C)c2c1	Pf growth 48h inconclusive, Pf growth 96h inconclusive
O=C1CSC(c2cn(-c3ccccc3)nc2-c2cc3ccccc3o2)N1Cc1ccccc1 (stereo not given)	Pf growth 96h 4.1µM (no result: Pf growth 48h)
N#Cc1ccc(N2Cc3ccccc3C2=NC(=O)c2cccnc2Cl)cc1	CHX counter 25, Shiga inhibitor active
Cc1cccc(OCC(=O)Nc2nnc(-c3ccco3)s2)c1	Pf growth 96h 5.2µM
CN(C)c1cc[n+](CCC(=O)Nc2cccc([N+](=O)[O-])c2N)cc1	Pf growth 48h inconclusive, Pf growth 96h 3.3µM
COC(=O)c1ccc(NC(=O)c2cccc(N3C(=O)C4C5C=CC(C6CC56)C4C3=O)c2)cc1 (stereo not given)	CHX counter 33.5, Shiga inhibitor 64.5, Pf growth 96h inconclusive
CN(C)C(=O)Nc1cccc(OC(=O)N(C)C)c1	none (no result: Pf growth 96h)
C=CCn1c(C)cc(C(=O)COc2ccc(C)nc2[N+](=O)[O-])c1C	CHX counter 74.7, Shiga inhibitor 98.0
CCOC(=O)c1c(CSc2ccccc2)n(C)c2cc(Br)c(OCC(O)CNC(CO)(CO)CO)cc12 (stereo not given)	Pf growth 48h 12µM, Pf growth 96h 13µM
COC(=O)c1sccc1NC(=O)Nc1cccc(C)c1	CHX counter 32, Shiga inhibitor 60, Pf growth 96h inconclusive
COc1ccc(N2CCN(c3cc(C)nc4ccc(OC)cc34)CC2)cc1	Pf growth 48h 13µM, Pf growth 96h inconclusive
O=C(NCc1ccccc1)C1CCN(S(=O)(=O)c2ccc(Cl)cc2)CC1	Pf growth 48h inconclusive
O=C(C[n+]1ccccc1)Nc1c(Cl)cc(Cl)cc1Cl	none
O=C(c1cccc(S(=O)(=O)N2CCCCCC2)c1)N1CCN(c2ccccc2F)CC1	Pf growth 48h 11.7µM
Cn1ccsc1=NC(=O)c1cccc(OC(F)F)c1	CHX counter 45.2, Shiga inhibitor 92.2 (no result: Pf growth 48h)
CCn1c(-c2cc(-c3ccc(C)c(C)c3)nc3ccccc23)n[nH]c1=S	CHX counter 26, Pf growth 48h 4.1µM, Shiga inhibitor 81, Pf growth 96h 3.7µM
Cc1ccnc(NC(=O)c2cc(-c3ccc(Cl)s3)nc3ccccc23)c1	Pf growth 48h inconclusive, Pf growth 96h inconclusive (no result: CHX counter, Shiga inhibitor, NS1 function inh)
CN(C)c1ccc(/C=C2\N=C(C(C)(C)C)OC2=O)cc1	none
CC1CC1C(=O)Nc1nc2ccc(S(C)(=O)=O)cc2s1 (stereo not given)	CHX counter 28, Shiga inhibitor 59
Cc1ccc(NC(=O)OCc2cc(-c3ccccc3)on2)cc1	CHX counter 37.6, Shiga inhibitor 74.9
Cc1nsc2nc3c(F)c(F)c(F)c(F)c3cc12	none
CCOC(=O)c1[nH]ncc1CN1CCN(Cc2ccccc2)C(CCO)C1 (stereo not given)	none
Cc1ccc(S(=O)(=O)c2cn(C)c3cc(N4CCN(C)CC4)c(F)cc3c2=O)cc1	Pf growth 96h inconclusive
Cc1ccc(NC(=O)C(=O)c2cn(CC(=O)N3CCCCC3)c3ccccc23)cc1	Pf growth 96h inconclusive
Clc1ccc(/C=N/Nc2ncnc3nc[nH]c23)cc1	CHX counter 39, Pf growth 48h inconclusive, Pf growth 96h 12µM
O=C(NCCCCc1ccccc1)Nc1cccc(F)c1	CHX counter 46.7, Pf growth 48h inconclusive, Shiga inhibitor 47.7, Pf growth 96h inconclusive
COc1ccc(CC(=O)NCc2cccc(CNC(=O)Cc3ccc(OC)c(OC)c3)c2)cc1OC	Pf growth 96h 8.3µM
CCOC(=O)c1c(C)n(-c2ccccc2)c2ccc(O)cc12	Pf growth 48h inconclusive, Pf growth 96h 5.86µM
CCN(CC)S(=O)(=O)c1ccc(C(=O)Nn2cnnc2)cc1	none
CCOc1ccccc1N1CCN(C(=O)/C=C/c2cccc([N+](=O)[O-])c2)CC1	Pf growth 96h inconclusive
COc1ccc(CCNC(=S)NC2CCN(Cc3ccccc3)CC2)cc1OC	Pf growth 48h inconclusive, Pf growth 96h inconclusive
Cc1ccc(CN2CCN(Cc3cccn3-c3ccc(Cl)cn3)CC2CCO)o1 (stereo not given)	Pf growth 48h inconclusive, Pf growth 96h 12µM
CCOC(=O)C1CCN(c2nc(C)cc(C)c2C#N)CC1	none
Cc1ccc(-c2nnn(CC(=O)N(c3ccccc3)C(C(=O)NCC3CCCO3)c3ccc(Cl)cc3)n2)cc1 (stereo not given)	Pf growth 48h inconclusive, Pf growth 96h 8.28µM
O=C(CSc1ccc(Cl)cc1)N/N=C/c1ccc([N+](=O)[O-])o1	CHX counter 14.0, Pf growth 48h inconclusive, Pf growth 96h inconclusive
COc1ccc(/C=C(/C(=O)Nc2ccccc2C(=O)NC(C)C)c2ccccc2)cc1	Pf growth 48h inconclusive, Pf growth 96h inconclusive
COc1ccccc1C(=O)Nc1ccc(-c2nnc(SCC(=O)O)n2C)cc1	NS1 function inh inconclusive, Pf growth 96h inconclusive
COc1cc(OC)c(C(=O)OC(C)C(=O)NCc2ccc3c(c2)OCO3)cc1OC (stereo not given)	none (no result: CHX counter, Pf growth 48h, Shiga inhibitor, NS1 function inh, Pf growth 96h)
CC(C)n1ncc(N2CCOCC2)c(Cl)c1=O	CHX counter 13.8
CN(C)CCCNc1nc2sc3c(c2c(=O)n1CCc1ccccc1)CCCCC3	Pf growth 48h 6.6µM, Pf growth 96h 4.1µM
CC(=O)Nc1ccc2c(c1)OCCOCCOc1cc(NC(C)=O)ccc1OCCO2	Pf growth 48h inconclusive, Pf growth 96h inconclusive
O=C(NC(=S)Nc1ccc(N2CCCCC2)cc1)c1ccco1	CHX counter 39.1, Shiga inhibitor 91.6
Cc1ccccc1C(=O)NCC(c1ccco1)N1CCc2ccccc2C1 (stereo not given)	none (no result: CHX counter, Shiga inhibitor, NS1 function inh)
COc1ccc2[nH]c3c(NCCN(C(C)C)C(C)C)ncnc3c2c1	Pf growth 48h 2.6µM, Pf growth 96h 0.47µM
COc1cccc(-c2onc3ccc(C(C)=O)cc23)c1	CHX counter 15.4
CN(CCN1CCOCC1)Cc1nc(-c2cccs2)no1	Pf growth 96h inconclusive
Cc1ccc(NC(=O)CC2=NC(=O)C(CC(=O)Nc3ccccc3F)S2)cc1 (stereo not given)	CHX counter 22, Shiga inhibitor 90
CC(=O)Nc1ccc(NC(=O)C(Cc2ccccc2)NC(=O)C2CCC(C)CC2)cc1 (stereo not given)	Pf growth 96h 0.33µM
COc1ccc(CC(=O)Nc2nc(C(C)(C)C)cs2)cc1	none
Cc1ccc(OCc2cc(C(=O)N3CC4C[C@@H]5CC3C[C@H](C4)C5)no2)cc1C	CHX counter 35, SARS PLP yeast inconclusive, Shiga inhibitor 135
O=C(c1ccc(=O)oc1)N1CCCc2ccccc21	CHX counter 50.7, Shiga inhibitor 76.2, NS1 function inh inconclusive
C=CCn1c(C)cc(C(=O)CSc2nc3ccccc3c(=O)[nH]2)c1C	CHX counter 63, Shiga inhibitor 90, Pf growth 96h inconclusive
O=C(CCSc1nnnn1-c1ccccc1)N1CCOCC1	Shiga inhibitor 36 (no result: Pf growth 96h)
CC(C)n1c(SCC(=O)N2CCN(C)CC2)nc2c1c(=O)n(C)c(=O)n2C	none
